Paper PMC9911399, “Two distinct binding modes provide the RNA-binding protein RbFox with extraordinary sequence specificity”
Numbering of substitutions follows the chain as printed; changes in the protein carry UniProt numbers. Whole data set: some 16,000 sequences, median “ka relative to ugcaugu” near 0.096, cut for the highest 2% near 0.35. The list comes from a sample in which the highest values are over-represented; it also holds similar and randomly drawn sequences.

B1: UCUGGGU (DNA:RNA)
RNA: GGGAGACCGGAAUUCAGAUUGUCCUCUGGGUUUAAAUCCCGUCGUAGCCACCA
DNA 1: CAATCTGAATTCCGGTCTCCC
DNA 2: TGGTGGCTACGACGGGATT
B2: GUGGUUC (DNA:RNA)
RNA: B1 RNA with U25G, C26U, U27G, G29U, G30U, U31C
DNA 1: CAATCTGAATTCCGGTCTCCC
DNA 2: TGGTGGCTACGACGGGATT
B3: AGCGCCG (DNA:RNA)
RNA: B1 RNA with U25A, C26G, U27C, G29C, G30C, U31G
DNA 1: CAATCTGAATTCCGGTCTCCC
DNA 2: TGGTGGCTACGACGGGATT
B4: ACACACC (DNA:RNA)
RNA: B1 RNA with U25A, U27A, G28C, G29A, G30C, U31C
DNA 1: CAATCTGAATTCCGGTCTCCC
DNA 2: TGGTGGCTACGACGGGATT
B5: UGUGUAA (DNA:RNA)
RNA: B1 RNA with C26G, G29U, G30A, U31A
DNA 1: CAATCTGAATTCCGGTCTCCC
DNA 2: TGGTGGCTACGACGGGATT
B6: CAACCGG (DNA:RNA)
RNA: B1 RNA with U25C, C26A, U27A, G28C, G29C, U31G
DNA 1: CAATCTGAATTCCGGTCTCCC
DNA 2: TGGTGGCTACGACGGGATT
B7: CUACAAU (DNA:RNA)
RNA: B1 RNA with U25C, C26U, U27A, G28C, G29A, G30A
DNA 1: CAATCTGAATTCCGGTCTCCC
DNA 2: TGGTGGCTACGACGGGATT
B8: CGGCAAU (DNA:RNA)
RNA: B1 RNA with U25C, C26G, U27G, G28C, G29A, G30A
DNA 1: CAATCTGAATTCCGGTCTCCC
DNA 2: TGGTGGCTACGACGGGATT
B9: UUGGUUU (DNA:RNA)
RNA: B1 RNA with C26U, U27G, G29U, G30U
DNA 1: CAATCTGAATTCCGGTCTCCC
DNA 2: TGGTGGCTACGACGGGATT

Target: T1, RBFOX1 RRM RbFoxmut (Fox-RRM*) (Homo sapiens, UniProt Q9NWB1 109-208, R118D;E147R;N151S;E152T)
T1 sequence: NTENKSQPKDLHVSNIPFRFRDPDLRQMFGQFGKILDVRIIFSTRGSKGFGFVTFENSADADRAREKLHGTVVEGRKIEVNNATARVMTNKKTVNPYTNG
Assay: EMSA; HiTS-Eq, 1 nM pool, 10 min; buffer printed only for the single-RNA assays: 10 mM Tris pH 7.5, 150 mM NaCl, 3.4 mM EDTA, 0.001% NP-40, 30 C
Conditions: tags: His6 N-terminal (pET28a); label: 5' 32P
Procedure, shortened: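 Purified wild-type or mutant RbFox RRM at increasing concentrations was equilibrated with 1 nM of 5′-radiolabelled RNA carrying 7 randomized nucleotides for 10 min in 50 µL. Unbound RNA was separated by 8% native PAGE and sequenced. Relative association constants came from read-count changes of each RNA species compared with the control reaction, normalised to the cognate motif.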

Which binding signal does the source give for B1 here?
Its binding signal is 0.0963 KA relative to UGCAUGU.

For B2, which binding signal is on record?
The binding signal was 0.283 KA relative to UGCAUGU.

How did the binding signal turn out when B3 was run?
Its binding signal is 0.116 KA relative to UGCAUGU.

How did the binding signal turn out when B4 was run?
The binding signal was 0.0425 KA relative to UGCAUGU.

For B5, which binding signal is on record?
Its binding signal is 0.111 KA relative to UGCAUGU.

B6 was tested. Which binding signal did it give?
The binding signal was 0.0516 KA relative to UGCAUGU.

How did the binding signal turn out when B7 was run?
The binding signal was 0.0289 KA relative to UGCAUGU.

How did the binding signal turn out when B8 was run?
Its binding signal is 0.053 KA relative to UGCAUGU.

B9 was tested. Which binding signal did it give?
Its binding signal is 0.1 KA relative to UGCAUGU.
